“And” between values parts separate entries of the source, which are not always exact repeats. Equal entries are not always repeated. Records with an inconclusive call do not appear. The source made the active and inactive calls.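 Rule for the calls, unless noted: active = compounds whose cell count with miR-34 switched on is under 0.7 times the count with it off; inactive = the rest.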
test: growth inhibition of DIPG cells – cell-based, MIPE5.0 library, qHTS (AID 1347068; cut-off not given, nearly all actives have IC50 up to about 30 µM;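 for IC50: cells exposed to compound for 48 hours before viability readout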); conditions: SU-DIPG-XXV viability

Row | Compound | outcome | IC50
1 | COc1ccc(-c2ccc3cc(C(=O)O)ccc3c2)cc1C12CC3CC(CC(C3)C1)C2 | inactive | –
2 | COCCCN1CCC(NC(=O)c2cc(Cl)c(N)c3c2OCC3)CC1 | inactive | –
3 | CCOC(=O)c1c(C)n(C)c2ccc(O)cc12 | inactive | –
4 | NCCCC(N)(C(=O)O)C(F)F (configuration not stated) | inactive | –
5 | CN1CCCN=C1/C=C/c1cccs1 | inactive | –
6 | O=[N+]([O-])c1cncn1CCN1CCOCC1 | inactive | –
7 | C=CC(=O)Nc1cc2c(Nc3ccc(F)c(Cl)c3)ncnc2cc1OCCCN1CCOCC1 | – | 5.25 µM (active)
8 | Cc1ccc(C(=O)c2cc(O)c(O)c([N+](=O)[O-])c2)cc1 | inactive | –
9 | Cc1nnc(C(=O)NC(C)(C)c2nc(C(=O)NCc3ccc(F)cc3)c(O)c(=O)n2C)o1 | inactive | –
10 | Cc1ccccc1C(=O)Nc1ccc(C(=O)N2CCCC(O)c3cc(Cl)ccc32)c(C)c1 (configuration not stated) | inactive | –
11 | COc1ccc2cccc(CCNC(C)=O)c2c1 | inactive | –
12 | C[C@]12CCC(=O)C=C1[C@@H]1C[C@@H]1[C@H]1[C@@H]3[C@@H]4C[C@@H]4[C@@]4(CCC(=O)O4)[C@@]3(C)CC[C@@H]12 | inactive | –
13 | CCC1=C[C@@H]2CN(C1)Cc1c([nH]c3ccccc13)[C@@](C(=O)OC)(c1cc3c(cc1OC)N(C)[C@H]1[C@@](O)(C(=O)OC)[C@H](OC(C)=O)[C@]4(CC)C=CCN5CC[C@]31[C@@H]54)C2 | – | 1.15 µM (active)
14 | CC1(C)CCC(C)(C)c2cc(NC(=O)c3ccc(C(=O)O)cc3)ccc21 | inactive | –
15 | CNC(=O)c1ccccc1Sc1ccc2c(/C=C/c3ccccn3)n[nH]c2c1 | – | 3.72 µM (active)
16 | CCOC(=O)c1ccc(C#Cc2ccc3c(c2)C(C)(C)CCS3)nc1 | inactive | –

Row | Compound | outcome | IC50
17 | CC(=O)OCC(=O)[C@@]12N=C(C)O[C@@H]1C[C@H]1[C@@H]3CCC4=CC(=O)C=C[C@]4(C)[C@H]3[C@@H](O)C[C@@]12C | inactive | –
18 | O=P(O)(O)C(O)(Cn1ccnc1)P(=O)(O)O | inactive | –
19 | O=c1cc(O)c(Cl)c[nH]1 | inactive | –
20 | CC(C)(C)C(=O)Oc1ccc(S(=O)(=O)Nc2ccccc2C(=O)NCC(=O)O)cc1 | inactive | –
21 | N[C@@H](Cc1c[nH]c2ccc(O)cc12)C(=O)O | inactive | –
22 | O=C(Nc1ccc(S(=O)(=O)N2CCOCC2)cc1)c1cc(Cl)ccc1NS(=O)(=O)c1ccc(Cl)s1 | inactive | –
23 | CCCCN(CCCC)CC(O)c1cc(Cl)cc2c1-c1ccc(Cl)cc1/C2=C/c1ccc(Cl)cc1 (configuration not stated) | inactive | –
24 | N#Cc1c(N(CC(=O)O)CC(=O)O)sc(C(=O)O)c1CC(=O)O | inactive | –
25 | N=C(N)c1ccc2cc(OC(=O)c3ccc(N=C(N)N)cc3)ccc2c1 | inactive | –
26 | COC(c1ccccc1)(c1ccccc1)[C@H](Oc1nc(C)cc(C)n1)C(=O)O | inactive | –
27 | NC(=O)c1ncn([C@@H]2O[C@H](CO)[C@@H](O)[C@H]2O)c1N | inactive | –
28 | c1cnc2cc3c(cc2n1)C1CNCC3C1 | inactive | –
29 | CC(C(=O)O)c1ccc2c(c1)CC(=O)c1ccccc1S2 (configuration not stated) | inactive | –
30 | CN(C)C(=O)COC(=O)Cc1ccc(OC(=O)c2ccc(N=C(N)N)cc2)cc1 | inactive | –
31 | CCCCc1oc2ccc(NS(C)(=O)=O)cc2c1C(=O)c1ccc(OCCCN(CCCC)CCCC)cc1 | – | 10.5 µM (active)
32 | CC(C)C[C@H](NC(=O)[C@H](CCc1ccccc1)NC(=O)CN1CCOCC1)C(=O)N[C@@H](Cc1ccccc1)C(=O)N[C@@H](CC(C)C)C(=O)[C@@]1(C)CO1 | – | 0.0934 µM (active)

test: viability loss with induced miR-34 in A549 – imaging, A549 dox-inducible miR-34, nuclei and caspase counts, primary screen (AID 1347080); conditions: A549 miR-34 inducible, Hoechst nuclei count, 48 h; hits give low values; cell number ratio, induced over uninduced

Row | Compound | fold change
33 | O=C(O)c1ccc(-n2nc(-c3ccccc3O)nc2-c2ccccc2O)cc1 | 0.936 (inactive)
34 | COc1ccc(-c2ccc3cc(C(=O)O)ccc3c2)cc1C12CC3CC(CC(C3)C1)C2 | 1.08 (inactive) and 1.16 (inactive)
35 | COCCCN1CCC(NC(=O)c2cc(Cl)c(N)c3c2OCC3)CC1 | 0.972 (inactive) and 1.31 (inactive)
36 | CCOC(=O)c1c(C)n(C)c2ccc(O)cc12 | 0.886 (inactive)
37 | NCCCC(N)(C(=O)O)C(F)F (configuration not stated) | 1.13 (inactive)
38 | CN1CCCN=C1/C=C/c1cccs1 | 0.92 (inactive)
39 | Cc1ccc(C(=O)c2cc(O)c(O)c([N+](=O)[O-])c2)cc1 | 0.985 (inactive) and 0.843 (inactive)
40 | Cc1nnc(C(=O)NC(C)(C)c2nc(C(=O)NCc3ccc(F)cc3)c(O)c(=O)n2C)o1 | 0.902 (inactive)
41 | Cc1ccccc1C(=O)Nc1ccc(C(=O)N2CCCC(O)c3cc(Cl)ccc32)c(C)c1 (configuration not stated) | 0.834 (inactive) and 0.856 (inactive)
42 | COc1ccc2cccc(CCNC(C)=O)c2c1 | 0.904 (inactive) and 0.982 (inactive) and 0.944 (inactive)
43 | Cc1cc2c(cc1CC(=O)c1sccc1S(=O)(=O)Nc1onc(C)c1Cl)OCO2 | 0.871 (inactive)
44 | CCC1=C[C@@H]2CN(C1)Cc1c([nH]c3ccccc13)[C@@](C(=O)OC)(c1cc3c(cc1OC)N(C)[C@H]1[C@@](O)(C(=O)OC)[C@H](OC(C)=O)[C@]4(CC)C=CCN5CC[C@]31[C@@H]54)C2 | 0.917 (inactive)
45 | CC1(C)CCC(C)(C)c2cc(NC(=O)c3ccc(C(=O)O)cc3)ccc21 | 0.901 (inactive)
46 | Cc1ccc(Nc2nccc(N(C)c3ccc4c(C)n(C)nc4c3)n2)cc1S(N)(=O)=O | 0.9 (inactive) and 0.786 (inactive)
47 | CCOC(=O)c1ccc(C#Cc2ccc3c(c2)C(C)(C)CCS3)nc1 | 0.864 (inactive)
48 | O=P(O)(O)C(O)(Cn1ccnc1)P(=O)(O)O | 0.851 (inactive)
49 | O=c1cc(O)c(Cl)c[nH]1 | 0.957 (inactive)
50 | CC(C)(C)C(=O)Oc1ccc(S(=O)(=O)Nc2ccccc2C(=O)NCC(=O)O)cc1 | 1.07 (inactive)
51 | N[C@@H](Cc1c[nH]c2ccc(O)cc12)C(=O)O | 1.04 (inactive)
52 | CCCCN(CCCC)CC(O)c1cc(Cl)cc2c1-c1ccc(Cl)cc1/C2=C/c1ccc(Cl)cc1 (configuration not stated) | 1.04 (inactive)
53 | N=C(N)c1ccc2cc(OC(=O)c3ccc(N=C(N)N)cc3)ccc2c1 | 1.02 (inactive) and 0.918 (inactive)
54 | c1cnc2cc3c(cc2n1)C1CNCC3C1 | 1.05 (inactive)
55 | CC(C(=O)O)c1ccc2c(c1)CC(=O)c1ccccc1S2 (configuration not stated) | 0.901 (inactive)
56 | CN(C)C(=O)COC(=O)Cc1ccc(OC(=O)c2ccc(N=C(N)N)cc2)cc1 | 0.981 (inactive)
57 | CCCCc1oc2ccc(NS(C)(=O)=O)cc2c1C(=O)c1ccc(OCCCN(CCCC)CCCC)cc1 | 1.3 (inactive) and 0.866 (inactive)

Reference: PubChem BioAssay
